Assay outcomes (PubChem BioAssay)
Spn MK inh: inhibitors of Streptococcus pneumoniae mevalonate kinase; purified MK, PK/LDH-coupled NADH absorbance 340 nm; inhibition, % at 10 µM; hit rate 0.48% among 65,000;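 active = ranked among the strongest by inhibition in the single 10 µM screen, a fixed top-ranked set picked for dose follow-up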
Fluor 339 460: intrinsic fluorescence of library compounds, ex339/em460 – biochemical, MLSMR library, data from DPM-DC assay, artefact control, profiling panel; hit rate 5.5% among 65,000; fluorescence fold increase at 10 µM; compound autofluorescence, ex339/em460 nm, NADH buffer; active compounds read high; 1 = no-compound wells, NADH background;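 active = at 10 µM, mean starting fluorescence two-fold or more over control wells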;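 also: signal is the first read of a kinetic run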
NADH coupling: blocks coupling enzymes of NAD/NADH assays. AID 774. coupled PK/LDH NADH assays, four targets. hit rate 0.02% among 65,000. IC50, µM (titrated, usually from 10 µM), without a hit: at the highest dose inhibition;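 active = single-dose screening hits from any of four coupled enzyme assays that gave an IC50 when retested across doses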;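 also: the DPM-DC format reads NADH fluorescence rather than 340 nm absorbance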
Spn DPM-DC inh: S. pneumoniae DPM-DC inhibition; purified DPM-DC, PK/LDH coupled NADH fluorescence; calls only at 10 µM; hit rate 0.49% among 65,000;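 active = the 320 compounds with the highest percent inhibition in the single-dose primary screen, excluding strongly autofluorescent ones, cut at about 32% in these data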;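 also: kinetic rate of NADH fluorescence loss reporting ADP formed by the decarboxylase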
PMK inhibit: S. pneumoniae PMK inhibition; hit rate 0.49% among 65,000; purified PMK, PK/LDH-coupled NADH absorbance 340 nm; AID 539; inhibition, % at 10 µM;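 active = top-ranked compounds by inhibition in the single 10 µM screen, taking a fixed number of the strongest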;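 also: 0% = full reaction with DMSO carrier and 100% = background rate without enzyme reaction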
Abs 340nm: absorbance at 340 nm; compound absorbance at 340 nm, fold over control; fold change at 10 µM; 65,000 tested, under 10 active;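 active = at 10 µM dose, initial 340 nm absorbance at least 2 fold that of control wells; inactive = change under 2 fold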;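 also: initial absorbance extrapolated from kinetic A340 decline of NADH oxidation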
Numbers without * were called inactive; i = inactive; x = no result given. Shown are actives, neighbours in structure and some others; about 6.3% of the full set was active somewhere.

SMILES | Spn MK inh | Fluor 339 460 | NADH coupling | Spn DPM-DC inh | PMK inhibit | Abs 340nm
Cc1c(Cl)cccc1N(CC(=O)NC1CCCCC1)S(C)(=O)=O | 4 | 0.93 | 2% | i | 0 | 1
COc1cc(C(=O)N2CCCN(c3nc4cc(C)ccc4cc3C#N)CC2)cc(OC)c1OC | x | 1.9 | 10% | i | 12 | 1
COCCCn1c(SCC(=O)NCc2ccco2)nc2sc3c(c2c1=O)CCC3 | 66* | 1.1 | 22% | i | 1 | 1.1
O=C(NCc1ccccc1)C1C2C=CC3(CN(Cc4cccnc4)C(=O)C13)O2 (stereo not given) | 0 | 0.98 | 11% | i | 27* | 0.99
CC1=CCC(COC(=O)Nc2ccccc2)CC1 (stereo not given) | 7 | 1.1 | 2% | i | 0 | 1.1
CCOC(=O)c1c(NC(=O)COC)sc2c1CCCC2 | 9 | 1.2 | 3% | i | 0 | 1.1
CCOC(=O)c1cnn(CCOC(=O)Cc2cccs2)c1NC(=O)Cc1cccs1 | 8 | 1.1 | 8% | i | 15 | 0.99
Cc1nn(-c2ccccc2)c2sc(C(=O)OCC(=O)N3CCCCC3)cc12 | 5 | 4* | 8% | x | 10 | 1
CC(C)CC(=O)N1CCN(C(=O)CCC2CCCC2)CC1 | 8 | 1.1 | 3% | i | 0 | 1
CCOC(=O)c1[nH]c(COC(=O)C2CC(=O)N(Cc3ccccc3)C2)c(C(=O)OCC)c1C (stereo not given) | 0 | 1.1 | 6% | i | 17 | 0.99
Cc1ccc(C)c(N(CC(=O)NC2CCCC2)C(=O)CCCC(=O)Nc2ccccn2)c1 | 0 | 1 | 6% | i | 48* | 0.98
COc1ccc2c(c1)cc1n2CCN=C1N | 10 | 2.8* | 10% | i | 4 | 1.1
NC(=O)C1CCN(c2nc(-c3ccccc3)nc3c2oc2ccccc23)CC1 | 5 | 2.1* | 2% | i | 1 | 1
CC1(C)CC(=O)C2=C(C1)NC(Nc1nc3ccccc3o1)=NC21CCCCC1 | 3 | 2.4* | 4% | i | 1 | 1.1
CCOC(=O)c1[nH]c2ccc(OCC)cc2c1NC(=O)CN1CCC2(CC1)OCCO2 | 3 | 3.9* | 7% | x | 10 | 1.1
CC1=CC(c2ccccc2)n2nc(NS(=O)(=O)c3ccc(C)cc3)nc2N1 (stereo not given) | 7 | 2.2* | 8% | x | 9 | 1.1
c1coc(CNc2ncnc3sc4c(c23)CCCCC4)c1 | 4 | 1 | 7% | i | 16 | 1
C=CCOc1ccccc1C1C2=C(CC(C)(C)CC2=O)Nc2c1c(=O)n(C)c(=O)n2C (stereo not given) | 6 | 3.6* | 8% | x | 9 | 1
COc1ccc(CNc2oc(COc3ccccc3)nc2C#N)cc1 | 5 | 0.96 | 7% | i | 16 | 1
COc1ccccc1OCC(=O)NC1CCCCCC1 | 6 | 1.1 | 5% | i | 8 | 1
O=C(Nc1ccc2oc(-c3ccncc3)nc2c1)c1cccs1 | 4 | 2 | 2% | x | 5 | 1
COC(=O)c1[nH]c2ccccc2c1NC(=O)Oc1ccccc1 | 7 | 2.3* | 10% | i | 5 | 1.1
O=C(NCc1ccco1)C(c1cccs1)N(C(=O)C1COc2ccccc2O1)c1cccc(O)c1 (stereo not given) | 0 | 1.1 | 2% | i | 7 | 1
CC1(C)CC(n2c(NCCO)nc3c(c2=O)C2(CCCC2)Cc2ccccc2-3)CCO1 (stereo not given) | 6 | 2* | 12% | x | 17 | 1.1
CC(=O)c1cc2c(cc1NC(=O)c1ccc(-n3nc(C)cc3C)cc1)OCO2 | 4 | 2.1* | 10% | x | 15 | 1
SMILES | Spn MK inh | Fluor 339 460 | NADH coupling | Spn DPM-DC inh | PMK inhibit | Abs 340nm
Cc1cc(Oc2ccccc2)nc(-c2ccccc2)n1 | 5 | 0.98 | 2% | i | 0 | 0.99
COc1ccc(Cl)cc1NC(=O)C1CCCN(S(=O)(=O)c2cccc3nonc23)C1 (stereo not given) | 54* | 1.1 | 24% | i | 17 | 1
CCN(CC)S(=O)(=O)c1ccc2c(c1)c(=O)c(C(=O)N1CCOCC1)cn2C | 4 | 0.99 | 6% | i | 12 | 1
O=c1c(-c2ccc3c(c2)OCCO3)coc2c(CN3CCOCC3)c(O)ccc12 | 11 | 3.8* | 7% | x | 2 | 1.1
O=C(CSc1ccc(-c2nc3ccccc3[nH]2)cn1)N1CCN(C(=O)c2ccco2)CC1 | 7 | 2.1* | 16% | x | 24 | 1.1
COc1ccc(-c2nn(-c3ccccc3)cc2C(=O)N2CCOCC2)cc1 | 1 | 1.1 | 1% | i | 2 | 1
CCOc1c(C(N)=O)c(-c2ccccc2)c2c(=O)[nH]c3ccccc3n12 | 0 | 3.8* | 4% | x | 7 | 1.1
